Assay results taken from the supplement of paper PMC8387472.

Columns and labels:
Settings in all cases: mESC; 2uM; 72 h treatment, harvest day 5
[1] = compound: CNc1ccc([N+](=O)[O-])c(Nc2ccc3[nH]ncc3c2)n1; assay: fraction of microhomology deletions among edited reads; higher = more MH deletions
[2] = compound: S=c1nc[nH]c2nc[nH]c12 [6-Mercaptopurine (6-MP) Monohydrate]; assay: fraction of edited reads among all mapped reads; higher = more Cas9 editing
[3] = compound: CC(=O)O/N=C1\C(=O)N(Cc2cc(Cl)ccc2Cl)c2ccc(Cl)cc21; assay: fraction of microhomology deletions among edited reads; higher = more MH deletions
[4] = compound: CC(C)(C#N)c1ccc(N2C(=O)OCc3cnc4ccc(-c5cnc6ccccc6c5)cc4c32)cc1; assay: as above
[5] = compound: CCCCOc1c(C(=O)c2c(F)cc(C)cc2F)c[nH]c2nncc1-2; assay: as above
[6] = compound: O=c1cc(N2CCOCC2)oc2c(-c3ccc4c(c3)OCCO4)csc12; assay: fraction of edited reads among all mapped reads; higher = more Cas9 editing
[7] = compound: S=c1[nH]cnc2nc[nH]c12 [Mercaptopurine (6-MP)]; assay: as above
[8] = compound: CCN1CCN(CC(=O)Nc2ccc(-c3cccc4c(=O)cc(N5CCOCC5)oc34)c3sc4ccccc4c23)CC1; assay: fraction of microhomology deletions among edited reads; higher = more MH deletions
[9] = compound: CCc1c2c(nc3ccc(OC(=O)N4CCC(N5CCCCC5)CC4)cc13)-c1cc3c(c(=O)n1C2)COC(=O)[C@]3(O)CC [Irinotecan HCl Trihydrate]; assay: as above
[10] = compound: CCn1c(=O)c(-c2ccc(Cl)cc2Cl)cc2cnc(Nc3ccc(N4CCNCC4)c(F)c3)nc21; assay: as above

Target	fraction of microhomology deletions among edited reads [1]	fraction of edited reads among all mapped reads [2]	fraction of microhomology deletions among edited reads [3]	fraction of microhomology deletions among edited reads [4]	fraction of microhomology deletions among edited reads [5]	fraction of edited reads among all mapped reads [6]	fraction of edited reads among all mapped reads [7]	fraction of microhomology deletions among edited reads [8]	fraction of microhomology deletions among edited reads [9]	fraction of microhomology deletions among edited reads [10]
23.0 AGAACAAAGCGCTCATATAACGATATGGGGGGTTATGGGGGGTTGAATTGCTTCAGCACGA	0.88									
8.0 GCATGCGTGTTTTGGGACAATGTAGTATACATTTGGGAGGCTCTCAGCTTTTCCCAATAAA		0.017	0.107	0.0584	0.0574					
29.0 (DMSO control at this site: 1-bp insertion 0.084, MH deletion 0.745, edited 0.133) TTGATGAACTTCCTCTTCTTCTCATGTCTCCGGTCTCCGGTAGGCCACGTGCATGGCCACT	0.738	0.127	0.727	0.728	0.734	0.0905	0.171	0.773	0.719	0.757
46.0 TTAAGAGCAATGTTCACGCAACTTGAAATTATATCTGTGGTCTTCAAATTGTCTTTTGTCA	0.376	0.0652		0.597	0.422					
18.0 (DMSO control at this site: 1-bp insertion 0.114, MH deletion 0.789, edited 0.094) GCGCAAGTGCATAAGTTTTTCTTAAGGCGTGCCTTTAAGGCGTGCCTTTGTCGGTCCTGGA	0.793	0.0789	0.794	0.798	0.787	0.0717	0.112	0.866	0.789	0.794
22.0 (DMSO control at this site: 1-bp insertion 0.573, MH deletion 0.229, edited 0.045) CTGATGGTTGAAGGATTTAGCCGGGGTCCTAGACGCCGGGGTCCTAGACGAAAGGGCCACG	0.117	0.0558	0.159	0.162	0.122	0.0255	0.0686	0.296	0.125	0.168
41.0 (DMSO control at this site: 1-bp insertion 0.022, MH deletion 0.754, edited 0.115) AAAGAGACAGCAGGTATGAATCCATCTTCCTGACCCTTGGGACCAGCCGGGGCAGTGAAGC	0.742	0.116	0.745	0.754	0.717	0.0713	0.161	0.792	0.729	0.738
26.0 (DMSO control at this site: 1-bp insertion 0.518, MH deletion 0.262, edited 0.026) AGGGCGCGCCCCACGCACTCTGCGGCAAGTCCCTCTGCGGCAAGTCCTCGGCCCGGAAGAC	0.256	0.0282	0.289	0.324	0.27	0.0106	0.04	0.54	0.29	0.331
3.0 (DMSO control at this site: 1-bp insertion 0.109, MH deletion 0.149, edited 0.09) TGCTAGCGCCCCCACAAAGCGGACCAGCCAGCACTATAGGGAATAAGGCCAACTTGCACCC	0.188	0.0926	0.225	0.161	0.199	0.0464	0.123	0.266	0.222	0.226
5.0 (DMSO control at this site: 1-bp insertion 0.214, MH deletion 0.567, edited 0.105) CGCTGACCCGAGACCTACGCGAACCGAAATCGGCGACCGGTGCGCAAGCAGGGCTGGCGTC	0.552	0.0997	0.593	0.605	0.588	0.0695	0.151	0.705	0.563	0.617
1.0 (DMSO control at this site: 1-bp insertion 0.521, MH deletion 0.323, edited 0.141) GTGTCACAGTGCACGAGTGACGGGATAATGTGCTGACAGGTAATTGATAGGCTTCCAACTT	0.218		0.293	0.269	0.238	0.0814	0.187	0.461	0.246	0.293
16.0 (DMSO control at this site: 1-bp insertion 0.172, MH deletion 0.29, edited 0.05) CGGACTGCACACATGGGTAGGATCGTGCACGCGAGGTAGGATCGTGCACGCGAAGTTATTC	0.252	0.0574	0.319	0.293	0.294	0.0306	0.0811	0.34	0.252	0.308
0.0 (DMSO control at this site: 1-bp insertion 0.463, MH deletion 0.339, edited 0.14) AGGATTACCGAGACCTACGCGAACCGAAATCGCTGTCCGGTGCGCAAGCAGGGCTGGCGTC	0.304	0.128	0.346	0.314	0.312	0.0913	0.181	0.552	0.345	0.394
20.0 (DMSO control at this site: 1-bp insertion 0.349, MH deletion 0.138, edited 0.084) TACAGGTGTAGACTGGTTACGTGGCTGCGGAATTGACTGGTTACGTGGCTGCGGAATTTTG	0.136	0.082	0.235	0.239	0.174	0.0465	0.111	0.285	0.222	0.12
21.0 CGATTGAGAGTCAAACGGGCCAGAAAACTCCGGGAACGGGCCAGAAAACTCCGGGGCATGG	0.197	0.117	0.191	0.163	0.144	0.0627	0.169	0.276	0.188	
